Laboratory results published in the supplement of paper PMC6522484.
± gives the standard deviation of the averaged measurements.

Experiments:
[1] = system: DLD1; assay: cell viability (CellTiter-Glo) relative to plate median (fraction of plate median); higher = more viable cells; details: 5 µM; treatment time 24 h; reporter: 7TFP
How it was run: (§1)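 Library compounds were added at a final concentration of 5 µM for 24 h to colorectal cancer cells stably transduced with a lentiviral TCF/Wnt firefly luciferase reporter. Reported values are firefly luciferase or CellTiterGlo luminescence, normalised per well to the plate median. Each value averages two independent replicates.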

[2] = system: HCT116; assay: as above; details: 5 µM; treatment time 24 h; reporter: TCF4/Wnt
How it was run: as §1

[3] = system: SW480; assay: as above; details: 5 µM; treatment time 24 h; reporter: 7TFP
How it was run: as §1

[4] = system: DLD1; assay: TCF/Wnt firefly luciferase reporter signal relative to plate median (fraction of plate median); higher = higher Wnt reporter signal; details: 5 µM; treatment time 24 h; reporter: 7TFP
How it was run: as §1

[5] = system: SW480; assay: as above; details: 5 µM; treatment time 24 h; reporter: 7TFP
How it was run: as §1

C/C=C/C=C/C1C=CC2CC(C)CCC2C1(C)/C(O)=C1/C(=O)NC(C(C)O)C1=O (stereo not given) [Altersetin]
cell viability [1]: 1 ± 0.023 | cell viability [2]: 0.974 ± 0.018 | cell viability [3]: 1 ± 0.011 | TCF/Wnt firefly luciferase reporter signal [4]: 1 ± 0.043 | TCF/Wnt firefly luciferase reporter signal [5]: 0.923 ± 0.052

CCC[C@@H]1C[C@@H](C(=O)N[C@@H]([C@H]2O[C@H](SC)[C@H](O)[C@@H](O)[C@H]2O)[C@@H](C)O)N(C)C1
cell viability [1]: 1.05 ± 0.12 | cell viability [2]: 1.03 ± 0.021 | cell viability [3]: 1.035 ± 0.0071 | TCF/Wnt firefly luciferase reporter signal [4]: 0.934 ± 0.015 | TCF/Wnt firefly luciferase reporter signal [5]: 1.04 ± 0.083

N[C@@H](C=O)[C@@H](O[C@@H]1O[C@H](C(=O)O)[C@@H](O)[C@H](O)[C@H]1O)[C@@H](O)[C@H](O)CO
cell viability [1]: 1.02 | cell viability [2]: 1.14 ± 0.22 | cell viability [3]: 1 ± 0.054 | TCF/Wnt firefly luciferase reporter signal [4]: 0.939 ± 0.029 | TCF/Wnt firefly luciferase reporter signal [5]: 1 ± 0.078

C[C@@H]1CC[C@H]2[C@](C)(CO)[C@@H](O)CC[C@]2(C)[C@@]12CC[C@@](CO)(CCO)O2
cell viability [1]: 0.994 ± 0.052 | cell viability [2]: 1.02 ± 0.049 | cell viability [3]: 0.9945 ± 0.0078 | TCF/Wnt firefly luciferase reporter signal [4]: 1.01 ± 0.043 | TCF/Wnt firefly luciferase reporter signal [5]: 1.02 ± 0.014

CN(C)CC/C=C1/c2ccccc2Sc2ccc(Cl)cc21
cell viability [1]: 0.835 ± 0.21 | cell viability [2]: 0.98 ± 0.019 | cell viability [3]: 0.934 ± 0.016 | TCF/Wnt firefly luciferase reporter signal [4]: 1.07 ± 0.042 | TCF/Wnt firefly luciferase reporter signal [5]: 0.967 ± 0.061

CC(=O)OC1CCC2(O)CC1(C)CCC1C2CC1(C)C (stereo not given)
cell viability [1]: 1.03 ± 0.014 | cell viability [2]: 1.06 ± 0.05 | cell viability [3]: 1.05 | TCF/Wnt firefly luciferase reporter signal [4]: 0.9135 ± 0.0064 | TCF/Wnt firefly luciferase reporter signal [5]: 0.933 ± 0.057

CCn1cc(C(=O)O)c(=O)c2cnc(N3CCCC3)nc21
cell viability [1]: 0.983 ± 0.025 | cell viability [2]: 1 ± 0.029 | cell viability [3]: 0.955 ± 0.02 | TCF/Wnt firefly luciferase reporter signal [4]: 0.856 ± 0.055 | TCF/Wnt firefly luciferase reporter signal [5]: 0.978 ± 0.046

CC(=O)CC(=O)CCC(=O)O
cell viability [1]: 1.02 ± 0.11 | cell viability [2]: 0.996 ± 0.12 | cell viability [3]: 0.935 ± 0.033 | TCF/Wnt firefly luciferase reporter signal [4]: 0.844 ± 0.13 | TCF/Wnt firefly luciferase reporter signal [5]: 0.939 ± 0.02

CCN(CC)C(=O)c1cccc(C)c1
cell viability [1]: 0.954 ± 0.041 | cell viability [2]: 1.01 ± 0.05 | cell viability [3]: 0.991 ± 0.028 | TCF/Wnt firefly luciferase reporter signal [4]: 1.03 ± 0.079 | TCF/Wnt firefly luciferase reporter signal [5]: 0.923 ± 0.061

O=C1C(CC[S+]([O-])c2ccccc2)C(=O)N(c2ccccc2)N1c1ccccc1 (stereo not given)
cell viability [1]: 1.07 ± 0.028 | cell viability [2]: 1.09 ± 0.064 | cell viability [3]: 1.035 ± 0.0071 | TCF/Wnt firefly luciferase reporter signal [4]: 0.857 ± 0.079 | TCF/Wnt firefly luciferase reporter signal [5]: 0.885 ± 0.089

NC(=O)N1c2ccccc2CC(=O)c2ccccc21
cell viability [1]: 0.9 ± 0.09 | cell viability [2]: 0.847 ± 0.09 | cell viability [3]: 1.03 ± 0.014 | TCF/Wnt firefly luciferase reporter signal [4]: 1.06 | TCF/Wnt firefly luciferase reporter signal [5]: 1.1 ± 0.14

C[C@@H]1CC[C@@]2(OC1)O[C@H]1C[C@H]3[C@@H]4CC=C5C[C@@H](O)CC[C@]5(C)[C@H]4CC[C@]3(C)[C@H]1[C@@H]2C
cell viability [1]: 1.01 ± 0.14 | cell viability [2]: 0.973 ± 0.025 | cell viability [3]: 0.93 ± 0.046 | TCF/Wnt firefly luciferase reporter signal [4]: 0.89 ± 0.063 | TCF/Wnt firefly luciferase reporter signal [5]: 0.998 ± 0.06

CC(C)[C@@H](C)/C=C/[C@@H](C)[C@H]1CC[C@H]2C3=CCC4CC(=O)CC[C@]4(C)[C@H]3CC[C@]12C (stereo not given in full)
cell viability [1]: 0.975 ± 0.078 | cell viability [2]: 1.07 ± 0.05 | cell viability [3]: 1.08 | TCF/Wnt firefly luciferase reporter signal [4]: 1.06 ± 0.071 | TCF/Wnt firefly luciferase reporter signal [5]: 1.06 ± 0.021

O=c1cc(-c2ccccc2)oc2cc(O)c(O)c(O)c12
cell viability [1]: 1.08 ± 0.021 | cell viability [2]: 1.06 ± 0.042 | cell viability [3]: 1.12 ± 0.035 | TCF/Wnt firefly luciferase reporter signal [4]: 0.927 ± 0.073 | TCF/Wnt firefly luciferase reporter signal [5]: 1.02 ± 0.037

CCC1(C)CC(=O)NC1=O (stereo not given)
cell viability [1]: 0.932 ± 0.018 | cell viability [2]: 1.09 ± 0.021 | cell viability [3]: 1 ± 0.022 | TCF/Wnt firefly luciferase reporter signal [4]: 1.15 ± 0.11 | TCF/Wnt firefly luciferase reporter signal [5]: 0.865 ± 0.0092

COc1cc(O)c(C(=O)c2ccccc2)cc1O
cell viability [1]: 0.889 ± 0.07 | cell viability [2]: 0.84 ± 0.17 | cell viability [3]: 1.07 ± 0.15 | TCF/Wnt firefly luciferase reporter signal [4]: 0.891 ± 0.28 | TCF/Wnt firefly luciferase reporter signal [5]: 0.845 ± 0.12

CCOc1ccc(Cc2nccc3cc(OCC)c(OCC)cc23)cc1OCC
cell viability [1]: 0.876 ± 0.016 | cell viability [2]: 0.885 ± 0.056 | cell viability [3]: 0.921 ± 0.0071 | TCF/Wnt firefly luciferase reporter signal [4]: 0.99 ± 0.13 | TCF/Wnt firefly luciferase reporter signal [5]: 0.95 ± 0.099

COc1cc2c(=O)c(-c3ccc4c(c3)OCO4)coc2c(OC)c1OC
cell viability [1]: 1.05 ± 0.05 | cell viability [2]: 1.01 ± 0.073 | cell viability [3]: 1 ± 0.011 | TCF/Wnt firefly luciferase reporter signal [4]: 0.94 ± 0.05 | TCF/Wnt firefly luciferase reporter signal [5]: 0.922 ± 0.026

COc1ccc(-c2cc(C(F)F)nn2-c2ccc(S(N)(=O)=O)cc2)cc1F
cell viability [1]: 0.869 ± 0.086 | cell viability [2]: 1.01 ± 0.014 | cell viability [3]: 1.04 ± 0.057 | TCF/Wnt firefly luciferase reporter signal [4]: 0.983 ± 0.025 | TCF/Wnt firefly luciferase reporter signal [5]: 0.995 ± 0.078

O=C(c1ccccc1)c1ccc2n1CCC2C(=O)O (stereo not given)
cell viability [1]: 1.03 ± 0.095 | cell viability [2]: 0.929 ± 0.16 | cell viability [3]: 1 ± 0.023 | TCF/Wnt firefly luciferase reporter signal [4]: 0.911 ± 0.066 | TCF/Wnt firefly luciferase reporter signal [5]: 0.924 ± 0.021

Cc1cc(C(C)(C)C)cc(C)c1CC1=NCCN1
cell viability [1]: 1.095 ± 0.0071 | cell viability [2]: 1.06 ± 0.035 | cell viability [3]: 1.07 ± 0.057 | TCF/Wnt firefly luciferase reporter signal [4]: 0.9565 ± 0.0064 | TCF/Wnt firefly luciferase reporter signal [5]: 0.991 ± 0.098

Cc1c2oc3c(C)ccc(C(=O)N[C@@H]4C(=O)N[C@H](C(C)C)C(=O)N5CCC[C@H]5C(=O)N(C)CC(=O)N(C)[C@@H](C(C)C)C(=O)O[C@@H]4C)c3nc-2c(C(=O)N[C@@H]2C(=O)N[C@H](C(C)C)C(=O)N3CCC[C@H]3C(=O)N(C)CC(=O)N(C)[C@@H](C(C)C)C(=O)O[C@@H]2C)c(N)c1=O
cell viability [1]: 1.06 ± 0.071 | cell viability [2]: 0.601 ± 0.18 | cell viability [3]: 1.31 ± 0.035 | TCF/Wnt firefly luciferase reporter signal [4]: 0.612 ± 0.11 | TCF/Wnt firefly luciferase reporter signal [5]: 0.802 ± 0.039

CC/C(=C(/CC)c1ccc(O)cc1)c1ccc(O)cc1
cell viability [1]: 0.959 ± 0.072 | cell viability [2]: 0.845 ± 0.021 | cell viability [3]: 0.982 ± 0.11 | TCF/Wnt firefly luciferase reporter signal [4]: 1.06 ± 0.18 | TCF/Wnt firefly luciferase reporter signal [5]: 1.13 ± 0.028

C/C=C/C=C/[C@@H]1O[C@](O)([C@H](CC)C(=O)NC/C=C/C=C(\C)[C@@H](OC)[C@@H](C)[C@@H]2O[C@H](/C=C/C=C/C=C(\C)C(=O)c3c(O)ccn(C)c3=O)[C@H](O)[C@@H]2O)C[C@H](O)C1(C)C (single isomer, unassigned; isomere) [Heneicomycin (Isomere)]
cell viability [1]: 0.948 ± 0.037 | cell viability [2]: 1.04 ± 0.14 | cell viability [3]: 1.035 ± 0.0071 | TCF/Wnt firefly luciferase reporter signal [4]: 1.05 ± 0.064 | TCF/Wnt firefly luciferase reporter signal [5]: 1.03 ± 0.021

CC1=CC2C(C(C)C)CCC(C)(O)C2CC1 (stereo not given)
cell viability [1]: 0.97 ± 0.036 | cell viability [2]: 0.929 ± 0.011 | cell viability [3]: 0.969 ± 0.013 | TCF/Wnt firefly luciferase reporter signal [4]: 1.02 ± 0.11 | TCF/Wnt firefly luciferase reporter signal [5]: 0.957 ± 0.025

Cn1c(=O)c2nc(C3CCCC3)[nH]c2n(C)c1=O
cell viability [1]: 1.07 ± 0.064 | cell viability [2]: 1.05 ± 0.1 | cell viability [3]: 1.02 ± 0.047 | TCF/Wnt firefly luciferase reporter signal [4]: 1.01 ± 0.17 | TCF/Wnt firefly luciferase reporter signal [5]: 0.968 ± 0.039

CCOC(=O)C(=O)C1(C(=O)OCC)Oc2cc(OC)cc(OC)c2C(=O)C1c1ccccc1 (stereo not given)
cell viability [1]: 0.978 ± 0.03 | cell viability [2]: 0.951 ± 0.23 | cell viability [3]: 1.01 ± 0.13 | TCF/Wnt firefly luciferase reporter signal [4]: 0.939 ± 0.083 | TCF/Wnt firefly luciferase reporter signal [5]: 1.02 ± 0.069

Nc1nc(F)nc2c1ncn2[C@@H]1O[C@H](COP(=O)(O)O)[C@@H](O)[C@@H]1O
cell viability [1]: 0.987 ± 0.061 | cell viability [2]: 0.942 ± 0.019 | cell viability [3]: 0.972 ± 0.054 | TCF/Wnt firefly luciferase reporter signal [4]: 0.926 ± 0.018 | TCF/Wnt firefly luciferase reporter signal [5]: 1.04 ± 0.021

O=C(OCC(O)CO)c1ccccc1Nc1ccnc2cc(Cl)ccc12 (stereo not given)
cell viability [1]: 0.984 ± 0.037 | cell viability [2]: 1.015 ± 0.0071 | cell viability [3]: 1.02 ± 0.021 | TCF/Wnt firefly luciferase reporter signal [4]: 0.954 ± 0.15 | TCF/Wnt firefly luciferase reporter signal [5]: 0.922 ± 0.044
